# Experimental data from publication PMC7862700, “An all-to-all approach to the identification of sequence-specific readers for epigenetic DNA modifications on cytosine”.
# How the values were obtained:
# Assay in all cases: DAPPL (digital affinity profiling via proximity ligation, sequencing); 10 mM Tris-HCl pH 7.5, 50 mM NaCl, 1 mM DTT, 4% glycerol, room temperature, 30 min; GST-TFs on glutathione beads, 16-mer random dsDNA library, 0.1% formaldehyde crosslink after washing; high values mean tight binding
# Conditions in all cases: protein: recombinant; tags: N-terminal GST; dsDNA, one strand shown
# FLI1 = biological target: T1, FLI1 (Homo sapiens, UniProt Q01543 1-452)
# T1 sequence: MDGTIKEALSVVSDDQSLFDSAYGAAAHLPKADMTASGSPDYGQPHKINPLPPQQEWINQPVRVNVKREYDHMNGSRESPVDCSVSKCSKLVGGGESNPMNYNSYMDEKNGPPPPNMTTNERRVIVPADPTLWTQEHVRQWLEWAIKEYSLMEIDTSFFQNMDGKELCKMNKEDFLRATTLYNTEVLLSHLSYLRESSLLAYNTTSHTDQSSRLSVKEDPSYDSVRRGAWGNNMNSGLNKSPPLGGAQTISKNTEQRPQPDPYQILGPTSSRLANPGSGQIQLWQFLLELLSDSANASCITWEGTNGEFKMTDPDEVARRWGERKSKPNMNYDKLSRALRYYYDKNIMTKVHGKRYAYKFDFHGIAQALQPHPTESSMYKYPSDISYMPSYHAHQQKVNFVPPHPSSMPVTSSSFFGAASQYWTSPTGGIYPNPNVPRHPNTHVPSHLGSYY
# In short: (§1)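 After expression in yeast as GST fusions, human transcription factors were bound to glutathione beads, DNA-barcoded and mixed with a tag-only sample. The pools were incubated with 200 nmole of a 16-mer random double-stranded DNA library in Tris/NaCl/DTT/glycerol buffer (30 min, room temperature), washed and crosslinked with 0.1% formaldehyde. Proximity ligation with BsaI/T4 ligase ran for 1 h at 37 °C, before PCR amplification and sequencing on an Illumina NextSeq500. Binding signal is a hexamer's read frequency for a factor divided by its frequency for the tag-only sample.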
# ELK1 = biological target: T2, ELK1 (Homo sapiens, UniProt P19419 1-428)
# T2 sequence: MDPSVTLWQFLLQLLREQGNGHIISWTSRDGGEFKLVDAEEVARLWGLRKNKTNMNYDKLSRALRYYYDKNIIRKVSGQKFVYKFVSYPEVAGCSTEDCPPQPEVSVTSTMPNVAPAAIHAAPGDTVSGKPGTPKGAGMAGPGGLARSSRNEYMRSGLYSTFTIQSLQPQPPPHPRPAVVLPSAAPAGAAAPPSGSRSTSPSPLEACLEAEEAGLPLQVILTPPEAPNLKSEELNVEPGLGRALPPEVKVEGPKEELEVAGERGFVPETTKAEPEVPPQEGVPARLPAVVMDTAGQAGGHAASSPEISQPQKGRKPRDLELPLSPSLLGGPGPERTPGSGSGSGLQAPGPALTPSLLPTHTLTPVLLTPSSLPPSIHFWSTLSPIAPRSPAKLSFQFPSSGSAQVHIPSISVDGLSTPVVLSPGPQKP
# In short: as §1
# GABPA = biological target: T3, GABPA (Homo sapiens, UniProt Q06546 1-454)
# T3 sequence: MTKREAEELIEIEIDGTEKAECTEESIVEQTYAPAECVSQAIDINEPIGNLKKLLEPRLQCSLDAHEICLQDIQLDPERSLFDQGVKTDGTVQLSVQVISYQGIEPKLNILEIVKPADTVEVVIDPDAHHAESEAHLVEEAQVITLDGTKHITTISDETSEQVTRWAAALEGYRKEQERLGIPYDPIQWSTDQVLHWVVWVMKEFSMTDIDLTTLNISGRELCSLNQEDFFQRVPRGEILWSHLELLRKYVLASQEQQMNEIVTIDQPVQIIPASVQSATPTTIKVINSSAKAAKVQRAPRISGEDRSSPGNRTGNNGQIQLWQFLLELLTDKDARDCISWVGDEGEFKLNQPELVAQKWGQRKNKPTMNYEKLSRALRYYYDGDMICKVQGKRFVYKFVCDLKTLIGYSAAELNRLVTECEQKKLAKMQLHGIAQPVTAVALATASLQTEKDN
# In short: as §1
# ERG = biological target: T4, ERG (Homo sapiens, UniProt P11308 1-479)
# T4 sequence: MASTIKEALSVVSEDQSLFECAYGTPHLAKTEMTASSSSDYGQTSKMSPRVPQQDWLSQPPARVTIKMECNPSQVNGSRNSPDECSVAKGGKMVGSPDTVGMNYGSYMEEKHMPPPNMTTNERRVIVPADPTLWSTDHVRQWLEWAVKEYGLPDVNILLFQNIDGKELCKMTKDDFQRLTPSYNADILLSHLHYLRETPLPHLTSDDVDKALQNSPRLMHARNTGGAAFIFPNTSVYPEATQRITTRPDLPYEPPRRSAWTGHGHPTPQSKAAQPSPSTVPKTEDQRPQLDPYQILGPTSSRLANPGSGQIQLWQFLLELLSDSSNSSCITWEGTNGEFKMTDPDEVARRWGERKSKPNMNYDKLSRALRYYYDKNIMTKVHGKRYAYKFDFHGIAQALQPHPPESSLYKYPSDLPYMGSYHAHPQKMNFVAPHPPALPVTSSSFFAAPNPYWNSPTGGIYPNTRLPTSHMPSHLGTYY
# In short: as §1
# ELF1 = ELF1 (Homo sapiens, UniProt P32519 1-619)
# In short: as §1
# EHF = biological target: T5, EHF (Homo sapiens, UniProt Q9NZC4 1-300)
# T5 sequence: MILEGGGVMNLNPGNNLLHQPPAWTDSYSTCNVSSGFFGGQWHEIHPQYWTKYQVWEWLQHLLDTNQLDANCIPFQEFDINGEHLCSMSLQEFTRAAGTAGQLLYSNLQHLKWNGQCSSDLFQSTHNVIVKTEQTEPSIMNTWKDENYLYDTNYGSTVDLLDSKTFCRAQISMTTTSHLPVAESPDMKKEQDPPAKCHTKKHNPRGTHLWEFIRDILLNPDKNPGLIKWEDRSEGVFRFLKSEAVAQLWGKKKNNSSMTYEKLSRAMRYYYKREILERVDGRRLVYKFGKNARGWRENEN
# In short: as §1
# SPI1 = SPI1 (Homo sapiens, UniProt P17947 1-270)
# In short: as §1
# SPIB = SPIB (Homo sapiens, UniProt Q01892 1-262)
# In short: as §1
# ELK3 = biological target: T6, ELK3 (Homo sapiens, UniProt P41970 1-407)
# T6 sequence: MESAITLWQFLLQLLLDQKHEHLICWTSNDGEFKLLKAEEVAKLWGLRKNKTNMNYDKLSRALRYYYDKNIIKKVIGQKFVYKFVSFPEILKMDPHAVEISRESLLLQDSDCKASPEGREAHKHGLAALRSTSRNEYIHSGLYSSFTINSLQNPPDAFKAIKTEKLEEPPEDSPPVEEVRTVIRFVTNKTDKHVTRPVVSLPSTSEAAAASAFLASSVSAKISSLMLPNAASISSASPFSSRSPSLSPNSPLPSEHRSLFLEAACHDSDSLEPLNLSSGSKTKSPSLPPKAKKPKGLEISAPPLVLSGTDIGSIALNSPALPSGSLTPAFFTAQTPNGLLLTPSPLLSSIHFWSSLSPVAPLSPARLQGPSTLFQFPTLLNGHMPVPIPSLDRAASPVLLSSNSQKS
# In short: as §1
# FEV = biological target: T7, FEV (Homo sapiens, UniProt Q99581 1-238)
# T7 sequence: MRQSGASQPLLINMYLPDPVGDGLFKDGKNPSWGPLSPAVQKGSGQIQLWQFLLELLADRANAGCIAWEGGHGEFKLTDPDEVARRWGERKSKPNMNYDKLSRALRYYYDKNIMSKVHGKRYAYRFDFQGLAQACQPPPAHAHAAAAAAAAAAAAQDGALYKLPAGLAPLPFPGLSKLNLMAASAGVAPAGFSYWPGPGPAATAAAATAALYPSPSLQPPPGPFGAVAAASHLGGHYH
# In short: as §1
# ETV5 = ETV5 (Homo sapiens, UniProt P41161 1-510)
# In short: as §1
# SPIC = biological target: T8, SPIC (Homo sapiens, UniProt Q8N5J4 1-248)
# T8 sequence: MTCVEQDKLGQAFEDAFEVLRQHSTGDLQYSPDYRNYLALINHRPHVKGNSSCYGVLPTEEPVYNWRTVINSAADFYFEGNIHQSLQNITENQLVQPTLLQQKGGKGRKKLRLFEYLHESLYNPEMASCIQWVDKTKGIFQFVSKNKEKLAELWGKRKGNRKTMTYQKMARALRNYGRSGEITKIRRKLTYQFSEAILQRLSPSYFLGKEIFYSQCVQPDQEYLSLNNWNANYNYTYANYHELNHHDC
# In short: as §1
# ELF4 = ELF4 (Homo sapiens, UniProt Q99607 1-663)
# In short: as §1
# ETV1 = ETV1 (Homo sapiens, UniProt P50549 1-477)
# In short: as §1
# ERF = biological target: T9, ERF (Homo sapiens, UniProt P50548 1-548)
# T9 sequence: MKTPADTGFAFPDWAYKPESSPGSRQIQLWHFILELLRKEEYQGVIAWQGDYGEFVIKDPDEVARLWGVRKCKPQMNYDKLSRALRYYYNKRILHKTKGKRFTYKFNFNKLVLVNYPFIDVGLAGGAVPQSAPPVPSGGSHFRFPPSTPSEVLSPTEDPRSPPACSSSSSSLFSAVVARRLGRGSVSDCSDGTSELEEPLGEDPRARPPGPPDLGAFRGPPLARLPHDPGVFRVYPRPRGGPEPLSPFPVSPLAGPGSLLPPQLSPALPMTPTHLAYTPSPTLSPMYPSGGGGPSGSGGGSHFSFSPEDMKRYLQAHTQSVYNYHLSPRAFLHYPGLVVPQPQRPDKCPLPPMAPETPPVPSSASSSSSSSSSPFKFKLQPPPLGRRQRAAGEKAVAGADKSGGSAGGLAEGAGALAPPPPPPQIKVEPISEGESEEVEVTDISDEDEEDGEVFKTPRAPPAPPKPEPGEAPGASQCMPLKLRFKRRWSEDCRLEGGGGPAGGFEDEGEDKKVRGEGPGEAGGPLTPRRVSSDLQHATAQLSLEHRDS
# In short: as §1
# ETV3L = biological target: T10, ETV3L (Homo sapiens, UniProt Q6ZN32 1-361)
# T10 sequence: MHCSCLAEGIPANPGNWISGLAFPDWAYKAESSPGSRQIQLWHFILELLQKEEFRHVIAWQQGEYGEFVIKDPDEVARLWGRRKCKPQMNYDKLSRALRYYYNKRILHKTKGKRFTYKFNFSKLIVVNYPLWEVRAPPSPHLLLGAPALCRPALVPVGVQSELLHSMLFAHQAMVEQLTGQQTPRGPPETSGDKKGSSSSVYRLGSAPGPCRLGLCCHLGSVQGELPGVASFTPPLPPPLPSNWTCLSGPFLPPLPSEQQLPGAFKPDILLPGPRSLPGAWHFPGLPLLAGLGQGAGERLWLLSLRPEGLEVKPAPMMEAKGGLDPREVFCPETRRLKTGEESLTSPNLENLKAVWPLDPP
# In short: as §1
# ETS2 = biological target: T11, ETS2 (Homo sapiens, UniProt P15036 1-469)
# T11 sequence: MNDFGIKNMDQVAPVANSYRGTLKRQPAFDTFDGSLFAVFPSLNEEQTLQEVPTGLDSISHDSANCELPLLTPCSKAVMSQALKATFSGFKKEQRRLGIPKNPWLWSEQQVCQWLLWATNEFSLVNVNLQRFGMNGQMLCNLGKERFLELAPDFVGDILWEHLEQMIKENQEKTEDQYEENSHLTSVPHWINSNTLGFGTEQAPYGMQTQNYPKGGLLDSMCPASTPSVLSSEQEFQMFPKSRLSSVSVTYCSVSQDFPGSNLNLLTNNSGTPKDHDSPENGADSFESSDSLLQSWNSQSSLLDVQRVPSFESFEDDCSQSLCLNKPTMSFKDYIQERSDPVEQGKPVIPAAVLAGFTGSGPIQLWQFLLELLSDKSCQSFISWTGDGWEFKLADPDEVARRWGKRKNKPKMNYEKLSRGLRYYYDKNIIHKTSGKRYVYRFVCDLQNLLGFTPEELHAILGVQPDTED
# In short: as §1
# SPDEF = biological target: T12, SPDEF (Homo sapiens, UniProt O95238 1-335)
# T12 sequence: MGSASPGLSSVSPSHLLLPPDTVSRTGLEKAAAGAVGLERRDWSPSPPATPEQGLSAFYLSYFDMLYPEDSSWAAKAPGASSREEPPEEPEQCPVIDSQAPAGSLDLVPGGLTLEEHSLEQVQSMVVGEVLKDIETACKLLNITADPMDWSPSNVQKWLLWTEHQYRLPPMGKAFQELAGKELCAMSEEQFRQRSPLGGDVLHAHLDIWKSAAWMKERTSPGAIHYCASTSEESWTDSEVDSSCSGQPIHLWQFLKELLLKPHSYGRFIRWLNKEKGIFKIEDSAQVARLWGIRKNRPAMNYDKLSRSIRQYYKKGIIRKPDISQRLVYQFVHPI
# In short: as §1
# ETV3 = biological target: T13, ETV3 (Homo sapiens, UniProt P41162-2 1-143)
# T13 sequence: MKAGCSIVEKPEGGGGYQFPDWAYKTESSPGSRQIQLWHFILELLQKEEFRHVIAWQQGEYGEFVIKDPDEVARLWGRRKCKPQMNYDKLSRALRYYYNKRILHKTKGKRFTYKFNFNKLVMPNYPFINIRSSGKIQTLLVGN
# In short: as §1
# ETV6 = ETV6 (Homo sapiens, UniProt P41212 1-452)
# In short: as §1
# ETV1, sequence (P50549 whole entry): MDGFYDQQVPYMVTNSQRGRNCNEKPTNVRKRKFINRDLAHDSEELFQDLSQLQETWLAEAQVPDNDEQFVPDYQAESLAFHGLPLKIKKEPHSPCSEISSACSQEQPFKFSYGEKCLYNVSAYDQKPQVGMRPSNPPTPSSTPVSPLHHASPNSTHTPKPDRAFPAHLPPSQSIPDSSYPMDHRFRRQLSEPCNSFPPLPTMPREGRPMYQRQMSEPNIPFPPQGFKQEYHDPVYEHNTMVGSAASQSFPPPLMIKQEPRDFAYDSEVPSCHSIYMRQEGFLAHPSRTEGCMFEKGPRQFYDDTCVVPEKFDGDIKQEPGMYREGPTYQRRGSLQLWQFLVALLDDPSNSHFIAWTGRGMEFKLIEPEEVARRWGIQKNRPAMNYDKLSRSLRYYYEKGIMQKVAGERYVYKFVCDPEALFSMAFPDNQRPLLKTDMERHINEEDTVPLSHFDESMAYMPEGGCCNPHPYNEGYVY
# SPIB, sequence (Q01892 whole entry): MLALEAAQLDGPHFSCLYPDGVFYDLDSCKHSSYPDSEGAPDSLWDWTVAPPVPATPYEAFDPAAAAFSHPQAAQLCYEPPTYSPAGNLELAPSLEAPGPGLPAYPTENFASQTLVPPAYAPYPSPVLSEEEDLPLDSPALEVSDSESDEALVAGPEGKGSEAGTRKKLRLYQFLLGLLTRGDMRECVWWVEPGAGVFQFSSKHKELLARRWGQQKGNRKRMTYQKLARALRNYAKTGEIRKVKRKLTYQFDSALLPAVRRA
# ETV6, sequence (P41212 whole entry): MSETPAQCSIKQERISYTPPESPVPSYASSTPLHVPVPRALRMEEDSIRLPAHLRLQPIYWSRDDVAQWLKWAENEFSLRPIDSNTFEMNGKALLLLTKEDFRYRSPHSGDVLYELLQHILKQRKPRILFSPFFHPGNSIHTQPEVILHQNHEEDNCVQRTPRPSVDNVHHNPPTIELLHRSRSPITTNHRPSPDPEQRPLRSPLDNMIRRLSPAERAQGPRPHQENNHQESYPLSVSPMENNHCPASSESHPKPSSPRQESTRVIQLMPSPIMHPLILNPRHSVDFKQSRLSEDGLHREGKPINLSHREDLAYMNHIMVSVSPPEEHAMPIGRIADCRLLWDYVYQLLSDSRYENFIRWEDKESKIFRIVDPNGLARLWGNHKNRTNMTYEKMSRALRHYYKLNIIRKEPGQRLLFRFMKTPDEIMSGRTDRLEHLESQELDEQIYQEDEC
# ETV5, sequence (P41161 whole entry): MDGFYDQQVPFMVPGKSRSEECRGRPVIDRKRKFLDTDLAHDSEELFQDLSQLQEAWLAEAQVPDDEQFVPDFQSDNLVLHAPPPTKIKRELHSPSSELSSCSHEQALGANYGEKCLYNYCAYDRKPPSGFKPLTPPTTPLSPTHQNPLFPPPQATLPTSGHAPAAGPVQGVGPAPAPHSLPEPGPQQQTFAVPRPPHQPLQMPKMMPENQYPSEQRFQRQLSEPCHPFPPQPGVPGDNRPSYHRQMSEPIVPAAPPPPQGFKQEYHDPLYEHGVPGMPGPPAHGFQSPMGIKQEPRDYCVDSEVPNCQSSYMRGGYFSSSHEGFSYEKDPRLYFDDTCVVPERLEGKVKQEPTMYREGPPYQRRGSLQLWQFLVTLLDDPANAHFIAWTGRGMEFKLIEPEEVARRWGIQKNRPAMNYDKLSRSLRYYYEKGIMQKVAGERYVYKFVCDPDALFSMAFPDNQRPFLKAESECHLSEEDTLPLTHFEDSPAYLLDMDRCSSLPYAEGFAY
# ELF4, sequence (Q99607 whole entry): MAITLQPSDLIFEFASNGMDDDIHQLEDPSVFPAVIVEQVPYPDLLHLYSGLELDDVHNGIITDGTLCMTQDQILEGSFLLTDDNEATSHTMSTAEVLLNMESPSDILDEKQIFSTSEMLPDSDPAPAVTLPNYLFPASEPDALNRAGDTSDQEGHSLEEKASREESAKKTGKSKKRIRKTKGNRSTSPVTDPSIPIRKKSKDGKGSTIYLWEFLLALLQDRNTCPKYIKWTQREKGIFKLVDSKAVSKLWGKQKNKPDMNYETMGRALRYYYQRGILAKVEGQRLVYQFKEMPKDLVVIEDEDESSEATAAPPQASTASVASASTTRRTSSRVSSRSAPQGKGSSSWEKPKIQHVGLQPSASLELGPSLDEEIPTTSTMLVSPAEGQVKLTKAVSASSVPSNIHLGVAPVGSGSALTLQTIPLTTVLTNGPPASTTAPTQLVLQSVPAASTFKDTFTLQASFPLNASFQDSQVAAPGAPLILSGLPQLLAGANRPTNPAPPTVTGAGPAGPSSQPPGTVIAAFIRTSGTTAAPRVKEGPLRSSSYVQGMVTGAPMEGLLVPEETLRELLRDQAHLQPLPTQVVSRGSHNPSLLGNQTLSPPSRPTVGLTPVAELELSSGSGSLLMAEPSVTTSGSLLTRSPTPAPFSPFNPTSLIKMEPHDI
# ELF1, sequence (P32519 whole entry): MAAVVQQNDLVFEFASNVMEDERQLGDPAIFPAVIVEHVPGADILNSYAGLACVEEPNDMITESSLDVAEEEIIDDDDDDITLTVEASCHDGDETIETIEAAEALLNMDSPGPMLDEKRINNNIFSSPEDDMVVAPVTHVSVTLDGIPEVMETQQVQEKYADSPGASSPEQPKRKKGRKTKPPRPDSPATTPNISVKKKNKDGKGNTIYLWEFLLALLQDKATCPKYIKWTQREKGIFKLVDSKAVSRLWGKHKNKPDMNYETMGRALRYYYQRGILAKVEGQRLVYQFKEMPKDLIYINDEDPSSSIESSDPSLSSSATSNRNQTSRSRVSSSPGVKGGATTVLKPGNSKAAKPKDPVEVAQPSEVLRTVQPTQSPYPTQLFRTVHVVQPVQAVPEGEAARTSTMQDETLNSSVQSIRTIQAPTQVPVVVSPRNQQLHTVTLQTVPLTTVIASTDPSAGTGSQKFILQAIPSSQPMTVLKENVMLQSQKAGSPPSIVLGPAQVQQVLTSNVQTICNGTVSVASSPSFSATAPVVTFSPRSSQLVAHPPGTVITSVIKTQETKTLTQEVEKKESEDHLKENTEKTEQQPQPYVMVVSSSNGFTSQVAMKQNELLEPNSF
sequence,measurement,setting,value
GCCCAC,binding signal,FLI1,"1.09 fold enrichment (6-mer frequency, TF over GST control)"
same,binding signal,ELK1,"1.18 fold enrichment (6-mer frequency, TF over GST control)"
same,binding signal,GABPA,"1.06 fold enrichment (6-mer frequency, TF over GST control)"
same,binding signal,ERG,"1.06 fold enrichment (6-mer frequency, TF over GST control)"
same,binding signal,ELF1,"1.1 fold enrichment (6-mer frequency, TF over GST control)"
same,binding signal,EHF,"1.13 fold enrichment (6-mer frequency, TF over GST control)"
same,binding signal,SPI1,"1.07 fold enrichment (6-mer frequency, TF over GST control)"
same,binding signal,SPIB,"1.12 fold enrichment (6-mer frequency, TF over GST control)"
same,binding signal,ELK3,"1.03 fold enrichment (6-mer frequency, TF over GST control)"
same,binding signal,FEV,"1.12 fold enrichment (6-mer frequency, TF over GST control)"
same,binding signal,ETV5,"1.16 fold enrichment (6-mer frequency, TF over GST control)"
same,binding signal,SPIC,"1.13 fold enrichment (6-mer frequency, TF over GST control)"
same,binding signal,ELF4,"1.18 fold enrichment (6-mer frequency, TF over GST control)"
same,binding signal,ETV1,"1 fold enrichment (6-mer frequency, TF over GST control)"
same,binding signal,ERF,"1.09 fold enrichment (6-mer frequency, TF over GST control)"
same,binding signal,ETV3L,"1.04 fold enrichment (6-mer frequency, TF over GST control)"
same,binding signal,ETS2,"1.04 fold enrichment (6-mer frequency, TF over GST control)"
same,binding signal,SPDEF,"1.06 fold enrichment (6-mer frequency, TF over GST control)"
same,binding signal,ETV3,"1.09 fold enrichment (6-mer frequency, TF over GST control)"
same,binding signal,ETV6,"1.05 fold enrichment (6-mer frequency, TF over GST control)"
